# PubChem BioAssay AID485317 (Broad Institute, 2010)
# In all, about 290,000 compounds went through this assay and about 11,000 (3.8%) were called active.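 How the source made its calls: active means mean replicate inhibition above about 79%, with every replicate also reaching it (limit read from the data); inconclusive means only one of the two criteria met; inactive means mean below limit and not every replicate reaching it.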 The entries come from a sample that favours actives as a whole.
# Target: FAD-linked sulfhydryl oxidase ALR (Homo sapiens) (UniProt P55789)
# Test: inhibitors of human ALR sulfhydryl oxidase, primary screen, biochemical, H2O2 detection, HRP-luminol luminescence, single point (AID 485317)
# Conditions: purified ALR, DTT oxidation, hits give high values, concentration not given here
# Sequence of FAD-linked sulfhydryl oxidase ALR (Homo sapiens) (P55789 whole entry, looked up): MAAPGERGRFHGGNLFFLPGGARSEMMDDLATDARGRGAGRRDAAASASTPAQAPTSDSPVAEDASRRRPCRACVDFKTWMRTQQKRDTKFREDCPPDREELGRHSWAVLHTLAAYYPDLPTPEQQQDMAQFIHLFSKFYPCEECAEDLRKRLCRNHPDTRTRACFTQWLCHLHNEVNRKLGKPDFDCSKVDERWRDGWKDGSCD
row,Compound,inhibition
1,CCOc1ccc(OCC(=O)OC(C)C(=O)NC2CCCCC2C)cc1 (centres undefined),-1.89% (inactive)
2,CC(=O)C1=C(C)NC2=C(C(=O)CC(C)(C)C2)C1C (centres undefined),-3.96% (inactive)
3,c1ccc(-c2nnc(SCc3nc4ccccc4[nH]3)o2)cc1,-5.4% (inactive)
4,NC(=O)NC(CC(=O)NNC(=O)c1ccccn1)c1ccc(Cl)cc1 (centres undefined),-14% (inactive)
5,Cc1cccc(Nc2nnc(SCC(=O)c3c(N)n(C4CC4)c(=O)[nH]c3=O)s2)c1C,-3.29% (inactive)
6,CCN(CC(=O)Nc1cccc(S(=O)(=O)N2CCCCC2)c1)Cc1ccccc1,-23.2% (inactive)
7,COc1ccc(N2CCN(C(=O)CN3C(=O)COc4ccccc43)CC2)cc1,38% (inactive)
8,CCn1c(-c2ccncc2)n[nH]c1=S,65.5% (inactive)
9,Cc1ccc(OCC(=O)Oc2ccccc2[N+](=O)[O-])cc1,8.6% (inactive)
10,Cn1c(-c2sc3cc(C(F)(F)F)cnc3c2-c2ccccc2)n[nH]c1=S,96.3% (active)
11,CCN(C(=O)COC(=O)Cc1c(F)cccc1Cl)c1c(N)n(Cc2ccccc2)c(=O)[nH]c1=O,-2.58% (inactive)
12,COc1ccc(-c2nc3c(s2)CCc2onc(-c4ccc(Br)cc4)c2-3)cc1,-11% (inactive)
13,O=C(Nc1ccccc1Cl)Nn1cnnc1,-11.5% (inactive)
14,CC(=O)Nc1ccc(NC(=O)COC(=O)C2CCC(C(C)(C)C)CC2)cc1 (centres undefined),-2.92% (inactive)
15,CC(C)N(C(=O)CN1CCN(S(=O)(=O)c2ccc(Br)s2)CC1)C(C)C,-3.29% (inactive)
16,Nc1nc(SCC(=O)Nc2ccc(Cl)c([N+](=O)[O-])c2)n[nH]1,-3.76% (inactive)
17,Cc1cc(=O)[nH]c(SCc2ccc(Cl)cc2)n1,-9.56% (inactive)
18,COCCCn1c(CCC(=O)O)ccc1-c1ccc(F)cc1,22.3% (inactive)
19,Nc1cccc(CCc2nc3ccccc3[nH]2)c1,1.01% (inactive)
20,S=c1[nH]nc2c3c4c(sc3ncn12)CCCC4,97.9% (active)

row,Compound,inhibition
1,COc1ccccc1C(=O)Nc1ccc(OCC(=O)N2CCCCC2)cc1,2.28% (inactive)
2,Cc1ccc(S(=O)(=O)N2CCN(C(=O)c3cccs3)CC2)cc1,-6.58% (inactive)
3,COc1cc(/C=N/NC(=O)CNC(=O)c2ccncc2)ccc1OC(C)=O,40.7% (inactive)
4,CCCC(=O)NC(C)C(c1cccs1)N1CCN(c2ccccc2)CC1 (centres undefined),97.6% (active)
5,COc1cc(/C=N/NC(=O)c2ccoc2C)ccc1OCCN1CCCCC1,-5.33% (inactive)
6,O=C1c2ccccc2NC(c2ccc(-c3cccc(Cl)c3)o2)N1O (centres undefined),95.9% (active)
7,Cc1ccc(-c2nc(CS(=O)(=O)CC(=O)NCc3ccc4c(c3)OCO4)c(C)o2)cc1,-0.75% (inactive)
8,COc1ncnc2c1N=C1CC(C)(C)CC(N)=C1S2,99% (active)
9,Cc1cs/c(=N\N=C\c2ccc(O)cc2)n1Cc1ccco1,98.6% (active)
10,CC(C)(C)NC(=O)NCc1ccco1,6.08% (inactive)
11,CC(=O)Nc1ccc(S(=O)(=O)NCCC(=O)N2CCN(c3ccccc3Cl)CC2)cc1,0.296% (inactive)
12,O=C(N[C@@H](Cc1ccccc1)C(=O)OCc1ccccc1)c1nc[nH]c1C(=O)NC1CCNCC1,63.1% (inactive)
13,CCN1CCN(c2ccc(S(=O)(=O)N3CCCCC3)cc2NC(=O)c2cccc(NC(C)=O)c2)CC1,-18.1% (inactive)
14,Cc1cc(Cl)ccc1NNC(=O)c1snnc1C,98.9% (active)
15,O=C(CSc1nnc(-c2cccnc2)n1Cc1ccco1)c1ccc(Cl)cc1,54.6% (inactive)
16,CC(=O)C1=C(O)C(=O)N(c2ccc(S(N)(=O)=O)cc2)C1c1ccccc1F (centres undefined),-0.498% (inactive)
17,O=C(CN1C(=O)NC2(CCOc3ccccc32)C1=O)Nc1cccc([N+](=O)[O-])c1 (centres undefined),13.9% (inactive)
18,CCc1ccccc1OCC(=O)Nc1ccc(C)c(S(=O)(=O)N2CCCCCC2)c1,-0.917% (inactive)
19,CCNC(=S)N(CCc1c(C)[nH]c2ccc(C)cc12)Cc1ccco1,69.2% (inactive)
20,CCOc1cccc(/C=N/N2C(=O)CSC2=S)c1O,92.9% (active)

row,Compound,inhibition
1,COc1ccc(C(=O)NCC2CCCN2S(=O)(=O)c2cccs2)cc1OC (centres undefined),-12.1% (inactive)
2,Cc1ccc(OCc2n[nH]c(=S)n2-c2ccc(C)cc2)cc1,47.3% (inactive)
3,CCCCn1c(N)c(N(CCOC)C(=O)c2cccc(OCc3ccccc3)c2)c(=O)[nH]c1=O,-0.129% (inactive)
4,COc1ccc(CCNc2cc(N3CCN(C(=O)c4ccccc4OC)CC3)ccc2[N+](=O)[O-])cc1OC,-7.83% (inactive)
5,COc1ccc(CNC(=O)COC(=O)c2ccc(C)c(S(=O)(=O)N3CCOCC3)c2)cc1OC,-7.49% (inactive)
6,Fc1cccc(Cl)c1CSc1ccc(-c2ccco2)nn1,98.3% (active)
7,CCOC(=O)c1cccc(NC(=O)c2ccc(F)cc2F)c1,6.05% (inactive)
8,COc1c(O)cc2oc(-c3ccc(O)c(O)c3)cc(=O)c2c1O,99% (active)
9,COc1ccc(C(=O)C2CCCN(C(=O)c3ccc(OC)o3)C2)c(C)c1 (centres undefined),-4% (inactive)
10,Cc1ccc(S(=O)(=O)Nc2nc(C)cc(-n3nc(C)cc3C)n2)cc1,7.83% (inactive)
11,O=C(CSc1ncn[nH]1)Nc1ccc(Br)cc1Br,-5.94% (inactive)
12,O=C(CSc1nnc(-c2cccnc2)n1Cc1ccco1)c1ccc(Cl)c(Cl)c1,98.2% (active)
13,CC(C)(C)Nc1c(-c2cccs2)nc2ccccn12,98.7% (active)
14,Cc1ccc(N2C(=O)N3[C@@H]4c5ccccc5OC[C@@H]4[C@@H](c4ccccc4)[C@@]3(C)C2=O)cc1,3% (inactive)
15,CC(OC(=O)CN1C(=O)c2ccccc2C1=O)C(=O)c1ccccc1 (centres undefined),4.65% (inactive)
16,Cc1ccc(C(=O)NNC(=O)CSc2nnc3ccccn23)cc1,-4.37% (inactive)
17,CCOC(=O)N1CCN(C(=O)c2cc3c(-c4ccc(Cl)cc4)nn(C)c3s2)CC1,72.2% (inactive)
18,O=C(Nc1ccc2nc3n(c(=O)c2c1)CCCC3)c1ccc(Cl)nc1,0.685% (inactive)
19,CCOc1ccc2oc(C(=O)N(CC)CC(=O)Nc3ccc(NC(C)=O)cc3)c(C)c2c1,-6.04% (inactive)
